Most compounds without a hit are left out; they make up all but 2.6% or so of the library.
ABHD5-PLIN5 inh – ABHD5-PLIN5 interaction inhibitors, primary screen, cell lysate, split luciferase complementation, luminescence; hit rate 0.78% among 360,000; Perilipin-5 (Homo sapiens) + 1-acylglycerol-3-phosphate O-acyltransferase ABHD5 (Homo …; inhibition, % at 4 µM; Split G. princeps luciferase complementation, 4 h; AID 602281, 2012;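 active = inhibition above the mean inhibition across every tested compound plus 3 SD, cut at about 22% in these data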;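 also: 0% = DMSO only wells and the 100% control is not disclosed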
Exocytosis inh – LAMP-1 surface exposure blockers, TALL-104 cells – cell-based, flow cytometry, MLPCN library, primary screen; hit rate 0.66% among 360,000; TALL-104 LAMP-1 surface exposure; cells stimulated with thapsigargin and PMA; AID 651702, 2012; inhibition, % at 10 µM;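 active = inhibition above about 55%, limit read from the data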
NOD2-RIPK2 inh – NOD2-RIPK2 binding disruptors in cells, primary screen, fluorescence, CHO cells, BLA complementation; CCF4 ratio; hit rate 0.38% among 360,000; Receptor-interacting serine/threonine-protein kinase 2 (Homo sapiens), O43353; inhibition, % at 4.98 µM; in the data active = inhibition above about 21%;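 also: 0% = vehicle only and 100% = reference blocker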
TLR9-MyD88 inh – inhibitors of TLR9-MyD88 association in cells, primary screen, cell-based, CHO, BLA complementation, fluorescence; Toll-like receptor 9 (Homo sapiens) + Myeloid differentiation primary response protein …; inhibition, % at 4.98 µM; hit rate 0.21% among 340,000; CCF4 FRET ratio;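 active = inhibition above the mean over all tested compounds plus 3 SD, cut at about 21% in these data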;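 also: 0% = DMSO only wells and 100% = clavulanate BLA inhibitor control wells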
TLR4 MyD88 comp – inhibitors of TLR4-MyD88 association in cells, primary screen, cell-based, HeLa CL3-4, BLA complementation, FRET ratio; Toll-like receptor 4 (Homo sapiens) + Myeloid differentiation primary response protein …; HeLa CL3-4 TLR4/MyD88 BLA complementation; inhibition, % at 8.4 µM; hit rate 0.18% among 200,000; in the data active = inhibition above about 25%;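 also: 0% = vehicle and 100% = reference inhibitor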
PRMT1 inh – PRMT1 methyltransferase inhibitors, primary screen, biochemical, fluorescence polarization; Protein arginine N-methyltransferase 1 (Homo sapiens), Q99873; recombinant PRMT1, activity-based probe fluorescence polarization; inhibition, % at 2.79 µM; hit rate 1.3% among 370,000; AID 652257, 2013;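 active = inhibition above about 21% made by adding two undisclosed values, limit read from the data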
Numbers without * were called inactive; nt = no result shown.

SMILES | ABHD5-PLIN5 inh | Exocytosis inh | NOD2-RIPK2 inh | TLR9-MyD88 inh | TLR4 MyD88 comp | PRMT1 inh
COC(=O)[C@@]1(Cc2ccc(F)cc2)[C@H]2c3cc(C(=O)N4CCCC4)n(Cc4ccc(C)o4)c3C[C@H]2CN1C(=O)c1ccccc1 | 14 | 10 | 8 | nt | nt | 24*
O=C1c2ccccc2-c2onc3ccc(Oc4ccccc4)c1c23 | 7 | 85* | 9 | 19 | -6 | 11
Cc1ccc(N=CC=C2OC(C)(C)C(C)(C)O2)c(C)c1 | 2 | -9 | -3 | 2 | 5 | 3
Cc1cc(NC(=O)C(C)SCC(=O)N(C)CC(=O)Nc2ccc(F)cc2)no1 (configuration not stated) | 23* | -4 | -4 | 0 | nt | -3
COC(=O)c1cc2c(c3c4ccccc4n(S(=O)(=O)c4ccccc4)c13)C(=O)N(C)C2 | nt | nt | nt | nt | nt | 4
CC(=O)N1CCN(c2ccc(N3CCN(Cc4ccccc4)[C@H](C)C3)c(C)c2)[C@@H](C)C1 | nt | nt | nt | nt | nt | -1
COc1ccccc1NS(=O)(=O)c1cc(NC(=O)C2CCCC2)ccc1N1CCOCC1 | 5 | -2 | -3 | -7 | -7 | 23*
CC(=O)Oc1cc2oc(=O)cc(C)c2cc1OC(C)=O | 2 | 3 | 9 | 4 | 0 | 21*
Cc1c(NC(=O)C(Sc2ccccc2)c2ccccc2)cccc1[N+](=O)[O-] (configuration not stated) | -3 | 59* | -16 | -12 | -5 | 2
CC(=O)Nc1ccc(S(=O)(=O)Nc2nc3ccccc3nc2Nc2cccc(O)c2)cc1 | -4 | -3 | 10 | -6 | nt | -4
O=C(O)CCNc1cc(N2CCN(C(=O)c3ccco3)CC2)c2noc3c2c1C(=O)c1ccccc1-3 | -2 | -5 | -10 | -4 | nt | 25*
O=C(CCC1CCCC1)NNC(=O)c1ccccc1O | 2 | -11 | -2 | -4 | nt | -2
Cc1ccc(C2=NN=C(NC(=O)CSc3nc(C)cc(C)n3)SC2)cc1 | nt | nt | nt | nt | -5 | 91*
C=CCN1C(=O)[C@H](CC(=O)NCCCOCCCC)[C@@]2(C(=O)OCC)CCCC=C12 | nt | nt | nt | nt | nt | -8
CCCCn1c(NC(=O)c2ccccc2Cl)c(C#N)c2nc3ccccc3nc21 | -52 | 63* | 1 | -1 | -10 | -2
CN1C(=O)c2ccccc2Sc2ccc(NC(=O)NC3CC3)cc21 | 25* | -1 | -7 | -2 | -5 | -2
CC1(C(=O)NCc2ccc3c(c2)OCO3)CCN1Cc1csc2ccccc12 (configuration not stated) | 7 | -2 | 15 | nt | nt | -3
Cc1ccc(-c2c(C(=O)O)c(C(=O)O)c3n2CSC3)cc1 | 7 | 3 | -15 | -3 | nt | 24*
CCCn1c(/C=C/c2ccccc2)nc2ccccc21 | -6 | -3 | 0 | -3 | 0 | 0
COc1ccc(-n2c(SCC(=O)Nc3ccccc3-c3ccccc3)nnc2-c2ccccc2)cc1 | nt | nt | nt | nt | nt | 3
COc1ccc(OCC(=O)Sc2ccc(C)cc2)cc1 | -12 | -3 | 4 | 4 | 2 | 33*
CSc1cnn(-c2ccccc2)c(=O)c1SC | 5 | 2 | -1 | 3 | 4 | 0
CCOC(=O)c1c(Nc2ccc(OC)cc2)n[nH]c1C | nt | nt | nt | nt | nt | 11
COc1ccc(C(=O)OCC(=O)NC2CCCCCCC2)cc1OC | 9 | 1 | 6 | 9 | nt | -3
COC(=O)[C@]12C[C@H](CC(=O)N3CCCC3)C(=O)N(Cc3ccc4c(c3)OCO4)C1=C[C@H](COCc1ccccc1)O[C@@H]2C | nt | nt | nt | nt | nt | 2
SMILES | ABHD5-PLIN5 inh | Exocytosis inh | NOD2-RIPK2 inh | TLR9-MyD88 inh | TLR4 MyD88 comp | PRMT1 inh
Cc1cc(/C=C\c2ccc3cc(N(C)C)ccc3[n+]2C)c(C)n1-c1ccccc1 | 26* | 8 | 7 | -1 | nt | nt
O=C(CSc1cccc[n+]1[O-])Nc1cc2c(cc1Cl)C(=O)c1ccccc1C2=O | -10 | 3 | -14 | 1 | -9 | 23*
COC(=O)c1ccc(Cn2c(C)c(C(=O)NCc3cccc([N+](=O)[O-])c3)sc2=O)o1 | -2 | 5 | -9 | nt | nt | 1
C#CCOCCOCCOCCNc1nc(N2CCN(C(=O)CCCCCCCCCCNC(=O)[C@H]([C@@H](C)CC)n3cc(CCCCN=C(N)N)nn3)CC2)nc(N2CCN(C(=O)CCCCCCCCCCNC(=O)[C@H](CO)n3cc(CCCCCN)nn3)CC2)n1 | 47* | -5 | 31* | 35* | nt | nt
Cc1cc2c(cc(C(=O)OCC(=O)NCc3ccco3)n2C)s1 | 5 | 9 | 12 | 15 | 3 | 4
N#Cc1c(N2CCOCC2)nc(-c2ccco2)c2c1CCCC2 | 23* | 2 | 4 | 0 | -8 | 15
CC(=O)OCCCNc1cc(Sc2ccc(Cl)cc2)c2nonc2c1[N+](=O)[O-] | -1 | 64* | -5 | 6 | 2 | 5
COC(=O)C1CN(CC(C)C)CCS(=O)(=O)N1Cc1ccc(OC)cc1 (configuration not stated) | nt | nt | nt | nt | nt | -6
COc1cc(/C=C/C(=O)NC(=O)c2ccccc2O)ccc1O | 1 | -5 | 8 | 6 | nt | 5
CC(=O)c1ccc2noc(-c3cccc(F)c3)c2c1 | 22* | -2 | 7 | -9 | nt | 6
Cc1nc2ccc(S(=O)(=O)NCC(=O)N(C)Cc3ccccc3F)cc2s1 | nt | nt | nt | nt | nt | 8
CCOC(=O)C1=C(C)Nc2sc(C(=O)c3ccc(F)cc3)c(N)c2C1c1ccc(C(=O)OC)cc1 (configuration not stated) | -5 | 4 | -1 | -16 | -11 | -4
Cc1ccc(-c2ccc(/C=C3/NC(=O)NC3=O)o2)cc1[N+](=O)[O-] | 18 | 13 | 21 | 3 | 11 | 1
C#CCOCCOCCOCCNc1nc(N2CCN(C(=O)CCCCCCCCCCNC(=O)[C@H](CO)n3cc(CCCSC)nn3)CC2)nc(N2CCN(C(=O)CCCCCCCCCCNC(=O)[C@H](CCCCN)n3cc(CCO)nn3)CC2)n1 | 49* | 1 | 7 | -5 | nt | 0
C#CCOCCOCCOCCNc1nc(N2CCN(C(=O)CCCCCCCCCCNC(=O)Cn3cc(CCCCCN)nn3)CC2)nc(N2CCN(C(=O)CCCCCCCCCCNC(=O)[C@@H](CCSC)n3cc(CCO)nn3)CC2)n1 | 57* | 65* | 13 | 12 | nt | nt
COC(=O)[C@H](C(C)C)N(CCc1cn(CC2CCCCC2)nn1)S(=O)(=O)c1ccc(F)cc1Br | nt | nt | nt | nt | nt | -1
COc1ccc(C(CCN2CCCC2)c2c(OC)cc(OC)c3c(-c4ccccc4)cc(=O)oc23)cc1 (configuration not stated) | 20 | 0 | 13 | 0 | nt | 1
COc1ccc(C(=O)CSc2ccc(-c3ccco3)nn2)cc1 | 4 | 4 | -3 | 6 | -8 | 23*
N#CC1=C(N)C2=CCCC[C@H]2[C@H](c2ccccc2)C1(C#N)C#N | -12 | 11 | 3 | 9 | -18 | 24*
COc1cc(C=C2Cc3ccccc3C2=O)cc(OC)c1OC | 22* | -13 | 0 | nt | nt | -3
Cc1ccc(C(=O)c2coc3cc([N+](=O)[O-])c(O)c([N+](=O)[O-])c23)cc1 | 20 | 7 | 2 | -22 | 4 | 26*
O=C(O)CCCCCN1C(=O)/C(=C/c2cn(-c3ccccc3)nc2-c2cccs2)SC1=S | -3 | 2 | 0 | 7 | nt | -1
CN1CCN(C(=O)C2=C[C@@H](c3coc4ccccc4c3=O)C[C@@H](OCCCCO)O2)CC1 | 13 | -6 | -4 | 8 | -4 | -3
